{"source": "ChEMBL document CHEMBL4888484", "about": "“Replenishing the malaria drug discovery pipeline: Screening and hit evaluation of the MMV Hit Generation Library 1 (HGL1) against asexual blood stage Plasmodium falciparum ,using a nano luciferase reporter read-out” (2022)", "note": "The whole screen tested about 150,000 compounds, of which about 540 (0.36%) showed an effect of 50% or more. Only a selection was taken, and strong results are over-represented in it overall.", "data": [{"test_system": "Plasmodium falciparum", "experiment": "Primary screen in NF54 nanoGlo assay, in single point, at 2uM, 72h; a lower Z score goes with more inhibition", "assay_type": "functional, Erythrocyte", "details": "timepoint 72 hour", "units": {"% Inhibition": "%"}, "values": [{"smiles": "Cn1cnnc1CNC[C@H](O)c1ccc(Cl)cc1", "% Inhibition": -8, "Z score": 1.54}, {"smiles": "CC1CCCN(C(C)CNC(=O)CCNC(=O)C2CC2C)C1", "note": "(stereo unspecified)", "% Inhibition": -5, "Z score": 0.79}, {"smiles": "CCn1cc(-c2cc(O)cc(CC[C@H]3CCCCN3)c2)c(C)n1", "% Inhibition": 3, "Z score": -0.45}, {"smiles": "O=C(c1ccc(-c2cn(-c3ccccc3)cn2)cc1)N1CCOC[C@@H](O)C1", "% Inhibition": 5, "Z score": -0.8}, {"smiles": "Cc1c(C)n(CC(O)CNC(C)c2ccccc2)c2c(Cl)cccc12", "note": "(stereo unspecified)", "% Inhibition": 59, "Z score": -7.71}, {"smiles": "Cc1ccsc1CN(CCN1CCOCC1)[C@H]1CCCNC1", "% Inhibition": -5, "Z score": 0.7}, {"smiles": "O=C(COc1ccc(Br)cc1F)N[C@@H](C(=O)O)c1ccc(F)c(F)c1", "% Inhibition": -17, "Z score": 2.1}, {"smiles": "Cc1cccc(NC(=O)CN2CC(=O)NC[C@H]2c2ccccc2)c1C", "% Inhibition": -6, "Z score": 0.77}, {"smiles": "C[C@H](CCO)NCc1sccc1Cl", "% Inhibition": 5, "Z score": -0.62}, {"smiles": "O=c1c2cc(F)ccc2c(Br)cn1CC1(CO)COC1", "% Inhibition": 20, "Z score": -2.48}, {"smiles": "Clc1ccc(-c2nnc(-c3ccco3)c3nocc23)cc1", "% Inhibition": 3, "Z score": -0.41}, {"smiles": "O=C(NCc1ccc(F)cc1)C1[C@@H]2C=C[C@@]3(CN(Cc4ccccc4Cl)C(=O)[C@H]13)O2", "note": "(stereo partly specified)", "% Inhibition": -9, "Z score": 1.29}, {"smiles": "O=C(NCCN1CCCC1)c1ccc2nc(-c3ccc(Cl)cc3)cn2c1", "% Inhibition": 75, "Z score": -6.47}]}]}
